Results reported in PubChem BioAssay AID2284345 (EPA ToxCast).
Results filed as inconclusive are left out. Activity calls are given as the source filed them. How the source made its calls: active means hit-call score of the fitted dose curve at least 0.9, where 1 is the maximum; inconclusive means response in the unintended direction; inactive means score below 0.9.

System: zebrafish Glucocorticoid Receptor (GR), gene 553740
Experiment: ATG_zfGR_EcoTox2: Attagene TRANS-FACTORIAL EcoTox-2 HepG2 Assay for zebrafish Glucocorticoid Receptor (GR)
Method: ATG_EcoTox2 is a cell-based, multiplexed assay created by modifying the existing Attagene TRANS-FACTORIAL system to include a panel of nuclear receptors from some or all the following species: human (Homo sapiens), african clawed frog (Xenopus laevis), rainbow trout (Oncorhynchus mykiss), japanese medaka (Oryzias latipes), and zebrafish (Danio rerio). The ECOTOX2-FACTORIAL format uses HepG2, a human liver cell line, with measurements taken at 24 hours after chemical dosing in a 24-well plate. ATG_zfGR_EcoTox2 is one of 29 assay components calculated in the ATG_EcoTox2 assay. It is designed to make measurements of mRNA induction, a form of inducible reporter, as detected with fluorescence intensity signals by Reverse transcription polymerase chain reaction (RT-PCR) and Capillary electrophoresis technology.The assay endpoint ATG_zfGR_EcoTox2 was analyzed in the positive analysis fitting direction relative to DMSO as the negative control and baseline of activity. Using a type of inducible reporter, measures of mRNA for gain-of-signal activity can be used to understand the reporter gene at the transcription factor-level as they relate to the gene for glucocorticoid receptor. Furthermore, this assay endpoint can be referred to as a primary readout, because this assay has produced multiple assay endpoints where this one serves a reporter gene function. […]

Row | Compound | outcome
1 | O=P(Oc1ccccc1)(Oc1ccccc1)Oc1ccccc1 | inactive
2 | O=S(=O)(O)C(F)(F)C(F)(F)C(F)(F)C(F)(F)C(F)(F)C(F)(F)F | inactive
